# Test results published in article PMC4336329 (PLoS ONE, 2015).
# In all, about 310,000 compounds went through this assay and about 14,000 (4.5%) showed an effect of 50% or more. Effects have a minus sign here. The sample as a whole holds a higher share of strong results than the screen did.
# Target: human ether-à-go-go-related gene (hERG) potassium channel (human, UniProt Q12809)
# Assay: primary screen, population patch clamp on CHO cells stably expressing hERG; higher = less effect of the substance
# 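Note: peak tail current of the secondary pulse compared with the same well before compound.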
# Sequence of human ether-à-go-go-related gene (hERG) potassium channel (Q12809 whole entry, looked up): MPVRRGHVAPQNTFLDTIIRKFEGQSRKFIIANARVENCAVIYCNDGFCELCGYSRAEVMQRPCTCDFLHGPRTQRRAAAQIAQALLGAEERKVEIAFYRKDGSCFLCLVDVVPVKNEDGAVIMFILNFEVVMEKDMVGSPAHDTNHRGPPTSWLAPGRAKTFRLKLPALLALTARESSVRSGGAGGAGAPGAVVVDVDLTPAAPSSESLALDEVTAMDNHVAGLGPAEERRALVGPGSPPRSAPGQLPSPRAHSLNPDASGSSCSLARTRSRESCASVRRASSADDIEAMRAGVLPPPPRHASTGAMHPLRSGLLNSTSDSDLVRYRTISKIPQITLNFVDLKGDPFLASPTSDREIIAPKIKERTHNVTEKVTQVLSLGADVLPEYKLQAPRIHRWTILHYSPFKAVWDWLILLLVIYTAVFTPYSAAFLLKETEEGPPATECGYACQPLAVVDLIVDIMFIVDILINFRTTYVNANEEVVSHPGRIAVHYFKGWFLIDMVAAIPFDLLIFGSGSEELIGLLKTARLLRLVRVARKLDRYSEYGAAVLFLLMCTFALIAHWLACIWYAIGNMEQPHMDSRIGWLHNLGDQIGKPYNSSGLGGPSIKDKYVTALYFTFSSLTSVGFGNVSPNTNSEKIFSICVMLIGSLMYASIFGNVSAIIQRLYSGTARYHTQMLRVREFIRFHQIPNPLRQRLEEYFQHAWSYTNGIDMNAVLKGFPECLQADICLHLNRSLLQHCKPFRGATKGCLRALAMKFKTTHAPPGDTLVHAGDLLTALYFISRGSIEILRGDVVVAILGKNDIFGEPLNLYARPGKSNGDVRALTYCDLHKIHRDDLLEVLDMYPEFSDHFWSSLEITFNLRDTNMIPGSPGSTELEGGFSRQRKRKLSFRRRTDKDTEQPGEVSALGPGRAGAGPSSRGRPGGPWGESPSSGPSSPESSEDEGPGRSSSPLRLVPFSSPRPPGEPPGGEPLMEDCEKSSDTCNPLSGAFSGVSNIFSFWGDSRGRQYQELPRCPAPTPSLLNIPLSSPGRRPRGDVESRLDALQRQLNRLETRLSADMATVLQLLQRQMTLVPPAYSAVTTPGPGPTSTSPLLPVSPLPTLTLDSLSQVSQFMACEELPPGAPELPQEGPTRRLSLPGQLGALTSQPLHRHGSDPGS
row,Compound,"hERG current change (%, negative = inhibition) at 10uM"
1,O=C(Oc1cccc([N+](=O)[O-])c1)C1CCN(C(=O)c2ccc(F)cc2)CC1,-41%
2,CCOC(=O)c1ccc(N2C(=O)CC(Nc3ccc(CCO)cc3)C2=O)cc1 (centres unmarked),-25.5%
3,CN(C)S(=O)(=O)N1CCN(c2cc(Cl)ccc2Cl)CC1,-8.38%
4,O=C(COc1cc(Cl)c(Cl)cc1Cl)NCCN1CCOCC1,-7.1%
5,[O-][Cl+3]([O-])([O-])[O-].c1ccc(C[n+]2ccccc2)cc1,-3.58%
6,O=C(NCC1CCCN1S(=O)(=O)c1cccs1)c1cccc([N+](=O)[O-])c1 (centres unmarked),-24.5%
7,Cc1cc(C)c(OCC(=O)Nc2cccc(O)c2)cc1C,10.9%
8,COc1ccccc1C(=O)N1CCC(N2CCN(c3ccccc3)CC2)CC1,-8.58%
9,CN1CCCN(C(=O)/C=C/c2ccc(Cl)cc2Cl)CC1.Cl,-67%
10,CCOc1ccc(C(=O)NCC(=O)N2CC=C(c3ccccc3)CC2)cc1OCC,-62.9%
11,COc1cccc2sc(N(CCN(C)C)C(=O)/C=C/c3cccs3)nc12.Cl,-41.5%
12,CC(=O)Nc1ccc(OC(=O)Oc2ccc(NC(C)=O)cc2)cc1,0.315%
13,Cl.OC(COCC1COc2ccccc2O1)CN1CCN(c2ccccc2F)CC1 (centres unmarked),-58.9%
14,COc1ccc2sc(N(CCN(C)C)C(=O)c3ccc4ccccc4c3)nc2c1.Cl,-0.0157%
15,Cc1ccc(-c2nn3c(C)nnc3s2)cc1NC(=O)c1ccco1,-11.7%
16,S=C(NC1CCCCC1)N1CCn2cccc2C1c1cccnc1 (centres unmarked),-8.63%
17,COc1ccc2c(c1OC)C(=O)N(c1ncn[nH]1)C2,13.5%
18,CC(C)Sc1nc2c(c(=O)[nH]c(=O)n2C)n1Cc1ccc(Cl)cc1,-13.3%
19,COc1ccc(S(=O)(=O)N2CCCCCC2)cc1C(=O)NCc1ccc(C)cc1,-29.1%
20,COc1ccc2c(C)nc(Nc3nc(C)cc(C)n3)nc2c1,5.64%
21,Cc1cccc(OCC(=O)Nc2ccccc2N2CCCCC2)c1C,-21.9%
22,O=C(CCN1CCN(CC(=O)Nc2ccccc2Cl)CC1)Nc1ccccc1F,-69.1%
23,C=CCNC(=O)c1onc(CSc2ccc(Cl)cc2)c1C(=O)O,15.2%
24,COc1ccc(OC)c(NC(=O)CN2CCC(NC(=O)c3ccccc3C)CC2)c1,-12.3%
25,Cc1ccc(-n2cc3ccc([N+](=O)[O-])cc3n2)cc1,5.28%
26,Brc1cccc(OCCCN2CCCCCC2)c1.O=C(O)C(=O)O,-70%
27,COc1ccc(CN2CCN(CCSc3ccc(C)cc3)CC2)c(OC)c1OC.O=C(O)C(=O)O,-58.5%

row,Compound,"hERG current change (%, negative = inhibition) at 10uM"
1,CN(CCCC(=O)Nc1ccccc1)S(=O)(=O)c1ccc(Cl)cc1,-47.9%
2,COc1ccc(-c2cc(-c3ccccc3)n3ncnc3n2)cc1,-60.9%
3,O=C(C1=C[C@H](c2ccc(C(F)(F)F)cc2)C[C@H](OCCCCO)O1)N1CCOCC1,-23.7%
4,COc1ccc(C2=NS(=O)(=O)N(C)C(C(=O)NCc3ccc4c(c3)OCO4)=C2)cc1OC,-34.9%
5,COc1ccc(NS(=O)(=O)c2cc3c(cc2C)N(C)CCO3)cc1,-10.5%
6,CCCNC(=O)C/C(C)=N/NC(=O)C(=O)Nc1ccccn1,29.4%
7,O=C(OCc1c(F)cccc1Cl)c1cc([N+](=O)[O-])ccc1N1CCOCC1,3.43%
8,CN(c1ccc(C(=O)NCc2ccncc2)cc1)S(=O)(=O)c1ccc(Cl)cc1,-52.1%
9,O=C(Nc1ccc(NC(=O)C2CCCCC2)cn1)c1ccco1,4.68%
10,Cc1ccc(NC(=O)CN(C)C(=O)COC(=O)COc2ccc(C#N)cc2)cc1,-24.2%
11,COc1cccc(/C=N/NC(=O)c2[nH]c(C)c(C(=O)N/N=C/c3cccc(OC)c3O)c2C)c1O,11.7%
12,Cc1cnc(NC(=O)CSC(=S)N2CCOCC2)s1,15.4%
13,COc1ccc(C(CCN2CCN(c3ccccc3)CC2)c2c(OC)cc(OC)c3c(-c4ccccc4)cc(=O)oc23)cc1 (centres unmarked),-9.55%
14,CCN(CC)C(=O)C1CCN(CC2CC=CCC2)CC1 (centres unmarked),-0.0716%
15,Cc1cccc(CSc2ccc(S(=O)(=O)N3CCCC3)cn2)c1,5.24%
16,CCN(CC(=O)NCc1ccc(F)cc1)C(=O)Cc1c(F)cccc1Cl,-37.6%
17,COc1ccc(-c2nnc(SCc3nc4ccccc4s3)n2C(C)C)cc1,-67.7%
18,O=C(COc1ccc(Br)cc1)N/N=C1/SCC(=O)N1Cc1ccco1,-59.8%
19,COc1ccc(CCN=C(N)NS(=O)(=O)c2ccc(C)cc2)cc1OC,6.05%
20,CN1CCN(c2ccccc2NC(=O)COc2ccc(C3CCCCC3)cc2)CC1,16.8%
21,CC(=O)c1ccc(OCC(O)CN2CCN(CC(O)COc3ccc(C(C)=O)cc3)CC2)cc1 (centres unmarked),-39.4%
22,Cl.O=C1c2cccc3cccc(c23)C(=O)N1CC1CCN(CC(O)COCc2ccc3c(c2)OCO3)CC1 (centres unmarked),-75.3%
23,CCNC(=O)N1CCN(C(=O)NCC)CC1,15.7%
24,O=C(COC(=O)CCCN1C(=O)c2ccccc2C1=O)Nc1ncc(Cl)cc1Cl,-9.74%
25,Cc1ccsc1C(=O)OCC(=O)NCCNC(=O)COC(=O)c1sccc1C,15.7%
26,Cc1ccc(-n2c(C)nnc2SCC(=O)N2CCc3ccccc3C2)cc1,-53.3%
